# Records with an inconclusive call do not appear. Some structures have more than one record in an assay (separate samples or runs), and their calls can disagree. Calls of active or inactive are those of the source. Calls come from the whole dose curve.
# Biological target: Acetylcholinesterase (Homo sapiens) (UniProt P22303)
# Assay: Acetylcholinesterase (AChE) small molecule antagonists: colormetric cell-based qHTS assay (AID 1347395); note: nearly all actives have a fitted effect of over 30% in size
# Conditions: SH-SY5Y cells AChE activity, colorimetric (Ellman); series mostly up to 115 µM; activity, negative = inhibition: at the top concentration
# How it was run: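 In this cell-based qHTS, attached SH-SY5Y cells were treated with test chemicals for 30 min, after which acetylthiocholine hydrolysis was followed by DTNB colour development over 90 min at 37 C.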
# % is set by controls: 0 for no effect and ±100 for the full control effect.
# Chain of Acetylcholinesterase (Homo sapiens) (P22303 whole entry, looked up): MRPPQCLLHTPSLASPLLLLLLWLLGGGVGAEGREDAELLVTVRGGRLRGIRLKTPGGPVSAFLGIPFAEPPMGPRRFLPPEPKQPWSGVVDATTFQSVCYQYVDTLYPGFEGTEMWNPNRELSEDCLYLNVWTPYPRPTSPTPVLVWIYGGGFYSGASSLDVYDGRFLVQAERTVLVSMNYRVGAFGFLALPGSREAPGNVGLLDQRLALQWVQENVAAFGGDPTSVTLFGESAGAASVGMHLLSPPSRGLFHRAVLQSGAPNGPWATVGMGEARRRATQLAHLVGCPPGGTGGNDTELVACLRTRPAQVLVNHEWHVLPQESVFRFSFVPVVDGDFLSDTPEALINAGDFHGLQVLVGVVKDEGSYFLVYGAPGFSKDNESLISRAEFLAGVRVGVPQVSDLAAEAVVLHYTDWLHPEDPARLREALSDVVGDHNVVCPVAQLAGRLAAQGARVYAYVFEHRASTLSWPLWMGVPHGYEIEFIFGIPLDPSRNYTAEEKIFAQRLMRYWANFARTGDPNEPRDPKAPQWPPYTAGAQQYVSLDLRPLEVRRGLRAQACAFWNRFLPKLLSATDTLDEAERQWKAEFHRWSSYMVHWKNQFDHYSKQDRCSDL
SMILES,Potency,"activity, negative = inhibition"
CCC(Cc1c(I)cc(I)c(N)c1I)C(=O)O (configuration not stated),inactive,–
CCNc1ccccc1,inactive,–
CCCCCNCCCCC,inactive,–
C[C@@H]1NC(=O)[C@@H](N)CNC(=O)[C@H](C2CCNC(N)=N2)NC(=O)/C(=C/NC(N)=O)NC(=O)[C@H](CNC(=O)C[C@@H](N)CCCN)NC1=O (some centres not stated),–,-1.67% [at 0.435 µM] (inactive)
Oc1ccc2c(c1)OCO2,–,-0.359% (inactive)
c1ccc2[nH]ccc2c1,inactive,–
CCCCCCCCCCCCCCCCCCN(C)C,–,1.5% [at 52.9 µM] (inactive)
CNC1(C)C2CCC(C2)C1(C)C (configuration not stated),–,4.04% [at 52.9 µM] (inactive)
Clc1cccc(-c2cc(Cl)cc(Cl)c2)c1,–,1.3% (inactive)
CC(C)C[C@H](NC(=O)[C@H](CCc1ccccc1)NC(=O)CN1CCOCC1)C(=O)N[C@@H](Cc1ccccc1)C(=O)N[C@@H](CC(C)C)C(=O)[C@@]1(C)CO1,–,2.61% [at 52.9 µM] (inactive)
O=C=NCCCCCCN=C=O,inactive,–
O=S(O)O,–,0.406% [at 23.6 µM] (inactive)
O=C(O)Cn1c(=O)n(Cc2ccc(Br)cc2F)c(=O)c2ccc(Cl)cc21,inactive,–
NC(=O)COCCN1CCN(C(c2ccccc2)c2ccc(Cl)cc2)CC1 (configuration not stated),–,0.948% [at 52.9 µM] (inactive)
COC(=O)/C=C/c1ccccc1,inactive,–
CC(CCO)CCc1ccccc1 (configuration not stated),–,1.11% (inactive)
CC1CN(c2ccccc2)NC1=O (configuration not stated),–,-5.92% (inactive)

# Biological target: Acetylcholinesterase (Homo sapiens) (UniProt P22303)
# Assay: Acetylcholinesterase (AChE) small molecule antagonists: enzyme-based qHTS assay (AID 1347397); note: nearly all actives have a fitted effect of over 55% in size; note: potency is the fitted concentration of half-maximal effect
# Conditions: Potency: AChE enzyme activity inhibition; outcome: AChE enzyme activity inhibition; series mostly up to 115 µM; activity change, negative = inhibition: at the top concentration
# How it was run: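 Compound or DMSO vehicle was pin-transferred onto recombinant human AChE (50 mU/mL as dispensed) and left 30 min at room temperature. Acetylthiocholine with DTNB then started the reaction, read colorimetrically 10 min later.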
SMILES,"activity change, negative = inhibition",Potency
CC(=O)OC[C@H]1O[C@@H](OC(C)=O)[C@H](OC(C)=O)[C@@H]1OC(C)=O,0.592% [at 53 µM] (inactive),–
CC/C(=C(\c1ccc(O)cc1)c1ccc(OCCN(C)C)cc1)c1ccccc1,–,79.9 µM (active)
CCOC(=O)[C@H](CCc1ccccc1)N[C@@H](C)C(=O)N1C(=O)N(C)C[C@H]1C(=O)O,-1.11% [at 53 µM] (inactive),–
CN(C)CCCN(C)C,0.096% [at 10.5 µM] (inactive),–
Nc1cc(-c2ccncc2)c[nH]c1=O,–,inactive
CCCCCCCCCCn1cc[n+](CCCCCCCCCC)c1C,–,35.6 µM (active)
Cc1ccc2oc(=O)ccc2c1,–,inactive
Nc1ccc(O)cc1,–,inactive
CCOC(=O)C(C#N)=C(c1ccccc1)c1ccccc1,–,inactive
Cc1cccc(C)c1NC(=O)CN1CCN(CCCC(c2ccc(F)cc2)c2ccc(F)cc2)CC1,-8.47% [at 53 µM] (inactive),–
CN1C(=O)CC(C)(c2ccccc2)C1=O (configuration not stated),0.554% [at 53 µM] (inactive),–
COC(=O)c1nc(Cl)c(Cl)nc1N,0% [at 53 µM] (inactive),–
Cc1ccccc1OCC1CO1 (configuration not stated),0.405% (inactive),–
c1ccc(CNCCNCc2ccccc2)cc1,-0.277% [at 53 µM] (inactive),–
CCCCOC(=O)c1ccc(O)cc1,–,inactive
CCCOC(C)=O,1.26% (inactive),–
O=c1[nH]nnc2ccccc12,–,inactive
Fc1ccc([C@@H]2CCNC[C@H]2COc2ccc3c(c2)OCO3)cc1,0% [at 53 µM] (inactive),–
Cc1ncc(CSSCc2cnc(C)c(O)c2CO)c(CO)c1O,-0.0169% [at 53 µM] (inactive),–
CCc1ccccc1CC,–,inactive

SMILES,"activity change, negative = inhibition",Potency
Cc1cccc2c1cc1ccc3cccc4ccc2c1c34,-0.159% (inactive),–
NNc1nc(-c2ccc([N+](=O)[O-])cc2)cs1,2.91% (inactive),–
CCOC(=O)C1=C(C)NC(C)=C(C(=O)OC)C1c1cccc([N+](=O)[O-])c1 (configuration not stated),0.0114% [at 53 µM] (inactive),–
CCC(Cc1c(I)cc(I)c(N)c1I)C(=O)O (configuration not stated),–,inactive
CCNc1ccccc1,–,inactive
CCCCCNCCCCC,–,inactive
C[C@@H]1NC(=O)[C@@H](N)CNC(=O)[C@H](C2CCNC(N)=N2)NC(=O)/C(=C/NC(N)=O)NC(=O)[C@H](CNC(=O)C[C@@H](N)CCCN)NC1=O (some centres not stated),-0.97% [at 0.435 µM] (inactive),–
Oc1ccc2c(c1)OCO2,0% (inactive),–
c1ccc2[nH]ccc2c1,–,inactive
CCCCCCCCCCCCCCCCCCN(C)C,2.44% [at 53 µM] (inactive),–
CNC1(C)C2CCC(C2)C1(C)C (configuration not stated),0.821% [at 53 µM] (inactive),–
Clc1cccc(-c2cc(Cl)cc(Cl)c2)c1,-0.704% (inactive),–
CC(C)C[C@H](NC(=O)[C@H](CCc1ccccc1)NC(=O)CN1CCOCC1)C(=O)N[C@@H](Cc1ccccc1)C(=O)N[C@@H](CC(C)C)C(=O)[C@@]1(C)CO1,1.22% [at 53 µM] (inactive),–
O=C=NCCCCCCN=C=O,–,inactive
O=S(O)O,-0.777% [at 23.6 µM] (inactive),–
O=C(O)Cn1c(=O)n(Cc2ccc(Br)cc2F)c(=O)c2ccc(Cl)cc21,–,inactive
NC(=O)COCCN1CCN(C(c2ccccc2)c2ccc(Cl)cc2)CC1 (configuration not stated),2.43% [at 53 µM] (inactive),–
COC(=O)/C=C/c1ccccc1,–,inactive
CC(CCO)CCc1ccccc1 (configuration not stated),1.42% (inactive),–
CC1CN(c2ccccc2)NC1=O (configuration not stated),-1.75% (inactive),–

# Biological target: Acetylcholinesterase (Homo sapiens) (UniProt P22303)
# Assay: Acetylcholinesterase (AChE) small molecule antagonists: fluorescence cell-based qHTS assay (AID 1347398); note: nearly all actives have a fitted effect of over 50% in size; note: potency is the fitted concentration of half-maximal effect
# Conditions: SH-SY5Y cells; Potency: AChE activity; outcome: AChE activity; series mostly up to 115 µM; activity change, negative = inhibition: at the top concentration
# How it was run: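 Using neuroblastoma SH-SY5Y cells as the enzyme source, test chemicals are preincubated 30 min at 37 C; AChE-driven acetylthiocholine cleavage is then quantified by thiocholine-dependent Thiolite Green fluorescence after 40 min at room temperature.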
SMILES,"activity change, negative = inhibition",Potency
CC(=O)OC[C@H]1O[C@@H](OC(C)=O)[C@H](OC(C)=O)[C@@H]1OC(C)=O,1.91% [at 53.7 µM] (inactive),–
CC/C(=C(\c1ccc(O)cc1)c1ccc(OCCN(C)C)cc1)c1ccccc1,–,40 µM (active)
CCOC(=O)[C@H](CCc1ccccc1)N[C@@H](C)C(=O)N1C(=O)N(C)C[C@H]1C(=O)O,0.806% [at 53.7 µM] (inactive),–
CN(C)CCCN(C)C,0.828% [at 10.5 µM] (inactive),–
Nc1cc(-c2ccncc2)c[nH]c1=O,–,inactive
CCCCCCCCCCn1cc[n+](CCCCCCCCCC)c1C,–,40 µM (active)
Cc1ccc2oc(=O)ccc2c1,–,inactive
Nc1ccc(O)cc1,–,inactive
CCOC(=O)C(C#N)=C(c1ccccc1)c1ccccc1,–,inactive
Cc1cccc(C)c1NC(=O)CN1CCN(CCCC(c2ccc(F)cc2)c2ccc(F)cc2)CC1,-8.03% [at 53.7 µM] (inactive),–
CN1C(=O)CC(C)(c2ccccc2)C1=O (configuration not stated),10.6% [at 53.7 µM] (inactive),–
COC(=O)c1nc(Cl)c(Cl)nc1N,-1.76% [at 53.7 µM] (inactive),–
Cc1ccccc1OCC1CO1 (configuration not stated),0.0128% (inactive),–
c1ccc(CNCCNCc2ccccc2)cc1,-0.654% [at 53.7 µM] (inactive),–
CCCCOC(=O)c1ccc(O)cc1,–,36 µM (active) and inactive
CCCOC(C)=O,0.495% (inactive),–
O=c1[nH]nnc2ccccc12,–,inactive
Fc1ccc([C@@H]2CCNC[C@H]2COc2ccc3c(c2)OCO3)cc1,-13.5% [at 53.7 µM] (inactive),–
Cc1ncc(CSSCc2cnc(C)c(O)c2CO)c(CO)c1O,1.6% [at 53.7 µM] (inactive),–
CCc1ccccc1CC,–,inactive

SMILES,"activity change, negative = inhibition",Potency
Cc1cccc2c1cc1ccc3cccc4ccc2c1c34,2.64% (inactive),–
NNc1nc(-c2ccc([N+](=O)[O-])cc2)cs1,-8.29% (inactive),–
CCOC(=O)C1=C(C)NC(C)=C(C(=O)OC)C1c1cccc([N+](=O)[O-])c1 (configuration not stated),4.16% [at 53.7 µM] (inactive),–
CCC(Cc1c(I)cc(I)c(N)c1I)C(=O)O (configuration not stated),–,inactive
CCNc1ccccc1,–,inactive
CCCCCNCCCCC,–,inactive
C[C@@H]1NC(=O)[C@@H](N)CNC(=O)[C@H](C2CCNC(N)=N2)NC(=O)/C(=C/NC(N)=O)NC(=O)[C@H](CNC(=O)C[C@@H](N)CCCN)NC1=O (some centres not stated),6.12% [at 0.439 µM] (inactive),–
Oc1ccc2c(c1)OCO2,7.68% (inactive),–
c1ccc2[nH]ccc2c1,–,inactive
CCCCCCCCCCCCCCCCCCN(C)C,14.3% [at 53.7 µM] (inactive),–
CNC1(C)C2CCC(C2)C1(C)C (configuration not stated),7.32% [at 53.7 µM] (inactive),–
Clc1cccc(-c2cc(Cl)cc(Cl)c2)c1,-7.6% (inactive),–
CC(C)C[C@H](NC(=O)[C@H](CCc1ccccc1)NC(=O)CN1CCOCC1)C(=O)N[C@@H](Cc1ccccc1)C(=O)N[C@@H](CC(C)C)C(=O)[C@@]1(C)CO1,26.9% [at 53.7 µM] (inactive),–
O=C=NCCCCCCN=C=O,–,inactive
O=S(O)O,0.464% [at 23.8 µM] (inactive),–
O=C(O)Cn1c(=O)n(Cc2ccc(Br)cc2F)c(=O)c2ccc(Cl)cc21,–,inactive
NC(=O)COCCN1CCN(C(c2ccccc2)c2ccc(Cl)cc2)CC1 (configuration not stated),2.08% [at 53.7 µM] (inactive),–
COC(=O)/C=C/c1ccccc1,–,inactive
CC(CCO)CCc1ccccc1 (configuration not stated),5.8% (inactive),–
CC1CN(c2ccccc2)NC1=O (configuration not stated),-1.22% (inactive),–
